Article PMC7862700, “An all-to-all approach to the identification of sequence-specific readers for epigenetic DNA modifications on cytosine”

How the values were obtained:
Assay in all cases: DAPPL (digital affinity profiling via proximity ligation, sequencing); 10 mM Tris-HCl pH 7.5, 50 mM NaCl, 1 mM DTT, 4% glycerol, room temperature, 30 min; GST-TFs on glutathione beads, 16-mer random dsDNA library, 0.1% formaldehyde crosslink after washing; high values mean tight binding
FLI1 = target: T1, FLI1 (Homo sapiens, UniProt Q01543 1-452); conditions: protein: recombinant; tags: N-terminal GST; dsDNA, one strand shown
T1 sequence: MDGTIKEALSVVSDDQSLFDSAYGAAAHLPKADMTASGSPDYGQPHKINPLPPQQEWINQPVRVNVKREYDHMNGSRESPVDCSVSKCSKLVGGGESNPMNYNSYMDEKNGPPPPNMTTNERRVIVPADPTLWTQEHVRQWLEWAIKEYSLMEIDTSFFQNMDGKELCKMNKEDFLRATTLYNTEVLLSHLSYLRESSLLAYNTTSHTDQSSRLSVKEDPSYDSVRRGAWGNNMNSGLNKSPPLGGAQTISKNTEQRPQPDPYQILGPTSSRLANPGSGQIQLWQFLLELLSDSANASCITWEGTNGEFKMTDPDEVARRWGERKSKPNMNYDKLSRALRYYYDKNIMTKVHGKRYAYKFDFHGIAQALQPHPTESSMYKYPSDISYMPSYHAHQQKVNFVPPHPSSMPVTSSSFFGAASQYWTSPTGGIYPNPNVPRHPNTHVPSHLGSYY
Method in brief: (§1)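 Binding signal is given per hexamer as its read frequency for a factor divided by its frequency in the tag-only sample. GST-fused human transcription factors were expressed in yeast, captured on glutathione beads, barcoded with DNA and pooled with that sample, then incubated with 200 nmole of a 16-mer random double-stranded DNA library in Tris/NaCl/DTT/glycerol buffer for 30 min at room temperature. The pools were then washed, crosslinked, proximity-ligated, amplified by PCR and sequenced on an Illumina NextSeq500.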

ELK1 = target: T2, ELK1 (Homo sapiens, UniProt P19419 1-428); conditions: protein: recombinant; tags: N-terminal GST; dsDNA, one strand shown
T2 sequence: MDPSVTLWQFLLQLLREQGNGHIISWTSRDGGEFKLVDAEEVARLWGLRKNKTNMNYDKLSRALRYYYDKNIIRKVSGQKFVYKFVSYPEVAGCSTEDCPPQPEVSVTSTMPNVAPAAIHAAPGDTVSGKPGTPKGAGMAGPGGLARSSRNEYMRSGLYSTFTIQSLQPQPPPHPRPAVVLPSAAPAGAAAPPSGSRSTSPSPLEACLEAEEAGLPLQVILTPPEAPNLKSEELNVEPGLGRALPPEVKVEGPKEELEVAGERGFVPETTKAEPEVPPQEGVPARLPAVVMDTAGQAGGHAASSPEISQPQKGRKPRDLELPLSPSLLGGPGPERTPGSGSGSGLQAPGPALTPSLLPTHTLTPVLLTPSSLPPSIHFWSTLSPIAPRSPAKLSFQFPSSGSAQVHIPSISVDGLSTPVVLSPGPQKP
Method in brief: as §1

GABPA = target: T3, GABPA (Homo sapiens, UniProt Q06546 1-454); conditions: protein: recombinant; tags: N-terminal GST; dsDNA, one strand shown
T3 sequence: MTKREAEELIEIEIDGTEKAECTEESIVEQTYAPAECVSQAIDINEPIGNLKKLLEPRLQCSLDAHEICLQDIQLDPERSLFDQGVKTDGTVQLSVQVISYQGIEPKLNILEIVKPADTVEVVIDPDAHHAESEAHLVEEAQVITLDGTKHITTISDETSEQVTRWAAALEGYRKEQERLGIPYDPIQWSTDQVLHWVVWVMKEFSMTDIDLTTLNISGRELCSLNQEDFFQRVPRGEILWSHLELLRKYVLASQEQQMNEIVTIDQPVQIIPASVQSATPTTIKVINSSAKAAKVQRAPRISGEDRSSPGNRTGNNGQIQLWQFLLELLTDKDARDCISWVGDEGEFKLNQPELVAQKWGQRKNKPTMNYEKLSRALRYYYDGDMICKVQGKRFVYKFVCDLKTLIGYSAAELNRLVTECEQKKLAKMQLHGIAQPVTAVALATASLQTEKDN
Method in brief: as §1

ERG = target: T4, ERG (Homo sapiens, UniProt P11308 1-479); conditions: protein: recombinant; tags: N-terminal GST; dsDNA, one strand shown
T4 sequence: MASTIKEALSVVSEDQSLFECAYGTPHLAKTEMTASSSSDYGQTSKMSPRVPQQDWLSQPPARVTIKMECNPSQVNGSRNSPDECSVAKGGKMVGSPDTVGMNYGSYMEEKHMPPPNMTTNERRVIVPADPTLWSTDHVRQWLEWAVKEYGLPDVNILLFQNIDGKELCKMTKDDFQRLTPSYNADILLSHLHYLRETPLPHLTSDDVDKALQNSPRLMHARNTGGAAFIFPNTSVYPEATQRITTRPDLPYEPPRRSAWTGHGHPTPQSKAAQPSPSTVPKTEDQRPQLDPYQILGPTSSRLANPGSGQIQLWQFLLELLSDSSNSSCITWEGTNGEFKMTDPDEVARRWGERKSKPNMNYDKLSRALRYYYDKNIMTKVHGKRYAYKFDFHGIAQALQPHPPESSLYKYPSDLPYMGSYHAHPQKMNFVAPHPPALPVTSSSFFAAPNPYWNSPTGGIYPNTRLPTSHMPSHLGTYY
Method in brief: as §1

ELF1 = ELF1 (Homo sapiens, UniProt P32519 1-619); conditions: protein: recombinant; tags: N-terminal GST; dsDNA, one strand shown
Chain of ELF1 (P32519 whole entry): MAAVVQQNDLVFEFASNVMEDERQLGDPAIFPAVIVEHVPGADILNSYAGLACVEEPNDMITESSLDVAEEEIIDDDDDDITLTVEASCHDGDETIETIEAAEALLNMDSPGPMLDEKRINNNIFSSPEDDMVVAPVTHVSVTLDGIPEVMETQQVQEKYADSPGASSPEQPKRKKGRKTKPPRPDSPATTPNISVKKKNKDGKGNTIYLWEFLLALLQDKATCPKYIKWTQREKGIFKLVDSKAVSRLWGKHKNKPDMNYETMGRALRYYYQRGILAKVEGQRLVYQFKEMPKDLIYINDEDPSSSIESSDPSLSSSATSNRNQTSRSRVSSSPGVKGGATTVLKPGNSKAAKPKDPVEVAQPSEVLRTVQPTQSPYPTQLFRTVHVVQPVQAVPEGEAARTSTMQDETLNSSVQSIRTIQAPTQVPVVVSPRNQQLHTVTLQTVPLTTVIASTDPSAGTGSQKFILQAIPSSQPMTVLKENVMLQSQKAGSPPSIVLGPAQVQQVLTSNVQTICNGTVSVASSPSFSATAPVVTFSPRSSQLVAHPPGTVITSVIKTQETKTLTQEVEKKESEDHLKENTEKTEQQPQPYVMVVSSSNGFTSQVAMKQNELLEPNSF
Method in brief: as §1

EHF = target: T5, EHF (Homo sapiens, UniProt Q9NZC4 1-300); conditions: protein: recombinant; tags: N-terminal GST; dsDNA, one strand shown
T5 sequence: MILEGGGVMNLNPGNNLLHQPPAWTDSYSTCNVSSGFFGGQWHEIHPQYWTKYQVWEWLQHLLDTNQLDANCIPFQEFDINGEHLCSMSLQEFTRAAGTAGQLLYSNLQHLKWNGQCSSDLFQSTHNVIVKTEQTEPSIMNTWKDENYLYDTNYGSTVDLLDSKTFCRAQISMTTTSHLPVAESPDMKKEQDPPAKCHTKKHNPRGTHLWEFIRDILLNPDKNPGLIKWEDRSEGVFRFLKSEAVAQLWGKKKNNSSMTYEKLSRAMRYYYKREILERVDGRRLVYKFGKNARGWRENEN
Method in brief: as §1

SPI1 = SPI1 (Homo sapiens, UniProt P17947 1-270); conditions: protein: recombinant; tags: N-terminal GST; dsDNA, one strand shown
Method in brief: as §1

SPIB = SPIB (Homo sapiens, UniProt Q01892 1-262); conditions: protein: recombinant; tags: N-terminal GST; dsDNA, one strand shown
Chain of SPIB (Q01892 whole entry): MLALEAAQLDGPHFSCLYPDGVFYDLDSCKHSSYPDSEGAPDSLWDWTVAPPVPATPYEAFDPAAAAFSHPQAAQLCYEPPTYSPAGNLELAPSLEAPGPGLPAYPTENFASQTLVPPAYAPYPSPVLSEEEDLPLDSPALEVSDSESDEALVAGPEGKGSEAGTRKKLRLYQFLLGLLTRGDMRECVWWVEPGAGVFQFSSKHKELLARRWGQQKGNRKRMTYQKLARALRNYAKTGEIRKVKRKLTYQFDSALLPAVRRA
Method in brief: as §1

ELK3 = target: T6, ELK3 (Homo sapiens, UniProt P41970 1-407); conditions: protein: recombinant; tags: N-terminal GST; dsDNA, one strand shown
T6 sequence: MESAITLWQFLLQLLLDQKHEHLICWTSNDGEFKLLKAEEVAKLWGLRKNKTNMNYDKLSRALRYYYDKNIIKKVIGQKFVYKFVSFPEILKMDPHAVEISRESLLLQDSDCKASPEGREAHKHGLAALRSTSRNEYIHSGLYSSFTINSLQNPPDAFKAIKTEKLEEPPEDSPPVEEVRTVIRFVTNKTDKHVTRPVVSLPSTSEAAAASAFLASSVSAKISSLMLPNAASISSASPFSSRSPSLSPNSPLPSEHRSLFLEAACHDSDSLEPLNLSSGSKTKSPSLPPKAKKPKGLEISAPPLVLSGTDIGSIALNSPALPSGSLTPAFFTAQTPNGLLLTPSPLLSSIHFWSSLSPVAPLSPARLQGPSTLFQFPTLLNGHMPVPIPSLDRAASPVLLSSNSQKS
Method in brief: as §1

FEV = target: T7, FEV (Homo sapiens, UniProt Q99581 1-238); conditions: protein: recombinant; tags: N-terminal GST; dsDNA, one strand shown
T7 sequence: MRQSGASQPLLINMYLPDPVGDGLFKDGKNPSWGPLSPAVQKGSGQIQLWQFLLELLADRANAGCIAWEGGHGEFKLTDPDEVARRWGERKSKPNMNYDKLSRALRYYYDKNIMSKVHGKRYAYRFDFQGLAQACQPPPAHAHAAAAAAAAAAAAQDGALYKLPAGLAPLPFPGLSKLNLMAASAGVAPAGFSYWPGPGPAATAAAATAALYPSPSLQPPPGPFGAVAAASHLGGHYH
Method in brief: as §1

ETV5 = ETV5 (Homo sapiens, UniProt P41161 1-510); conditions: protein: recombinant; tags: N-terminal GST; dsDNA, one strand shown
Chain of ETV5 (P41161 whole entry): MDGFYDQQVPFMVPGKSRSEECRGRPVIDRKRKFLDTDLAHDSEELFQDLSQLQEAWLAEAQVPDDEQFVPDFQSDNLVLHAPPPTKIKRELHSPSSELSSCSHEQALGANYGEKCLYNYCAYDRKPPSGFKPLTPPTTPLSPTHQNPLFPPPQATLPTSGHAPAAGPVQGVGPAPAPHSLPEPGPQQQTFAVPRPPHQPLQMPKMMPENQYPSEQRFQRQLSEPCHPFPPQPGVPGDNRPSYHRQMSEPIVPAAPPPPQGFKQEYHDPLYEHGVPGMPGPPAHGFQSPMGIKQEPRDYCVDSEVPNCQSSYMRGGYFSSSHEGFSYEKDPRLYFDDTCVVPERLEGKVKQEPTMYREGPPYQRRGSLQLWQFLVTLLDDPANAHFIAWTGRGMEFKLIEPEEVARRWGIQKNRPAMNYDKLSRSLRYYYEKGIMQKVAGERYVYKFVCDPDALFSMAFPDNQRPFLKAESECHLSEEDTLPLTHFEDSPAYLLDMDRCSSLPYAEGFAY
Method in brief: as §1

HSF1 = HSF1 (Homo sapiens, UniProt Q00613 1-529); conditions: protein: recombinant; tags: N-terminal GST; chain copies: 3; dsDNA, one strand shown
Chain of HSF1 (Q00613 whole entry): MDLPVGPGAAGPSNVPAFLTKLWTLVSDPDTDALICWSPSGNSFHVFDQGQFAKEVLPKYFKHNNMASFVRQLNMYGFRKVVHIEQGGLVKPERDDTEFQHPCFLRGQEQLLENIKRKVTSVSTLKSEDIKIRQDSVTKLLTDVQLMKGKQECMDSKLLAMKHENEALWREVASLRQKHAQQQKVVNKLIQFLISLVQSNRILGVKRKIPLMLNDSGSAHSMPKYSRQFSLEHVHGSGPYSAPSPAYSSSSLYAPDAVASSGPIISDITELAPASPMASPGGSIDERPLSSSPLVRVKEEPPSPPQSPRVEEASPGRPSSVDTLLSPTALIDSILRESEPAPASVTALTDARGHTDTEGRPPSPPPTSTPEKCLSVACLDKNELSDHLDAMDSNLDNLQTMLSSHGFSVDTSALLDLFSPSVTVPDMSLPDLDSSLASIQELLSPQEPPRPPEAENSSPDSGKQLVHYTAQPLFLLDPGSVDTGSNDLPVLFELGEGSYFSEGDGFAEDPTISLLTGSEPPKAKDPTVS
Method in brief: as §1

SPIC = target: T8, SPIC (Homo sapiens, UniProt Q8N5J4 1-248); conditions: protein: recombinant; tags: N-terminal GST; dsDNA, one strand shown
T8 sequence: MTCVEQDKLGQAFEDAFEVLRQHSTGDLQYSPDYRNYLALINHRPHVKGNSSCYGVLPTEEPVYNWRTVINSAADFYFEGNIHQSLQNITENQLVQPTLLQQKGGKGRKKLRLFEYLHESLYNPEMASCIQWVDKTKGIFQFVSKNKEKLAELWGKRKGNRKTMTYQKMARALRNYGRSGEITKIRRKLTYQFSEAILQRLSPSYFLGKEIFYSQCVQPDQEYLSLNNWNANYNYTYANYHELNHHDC
Method in brief: as §1

ELF4 = ELF4 (Homo sapiens, UniProt Q99607 1-663); conditions: protein: recombinant; tags: N-terminal GST; dsDNA, one strand shown
Chain of ELF4 (Q99607 whole entry): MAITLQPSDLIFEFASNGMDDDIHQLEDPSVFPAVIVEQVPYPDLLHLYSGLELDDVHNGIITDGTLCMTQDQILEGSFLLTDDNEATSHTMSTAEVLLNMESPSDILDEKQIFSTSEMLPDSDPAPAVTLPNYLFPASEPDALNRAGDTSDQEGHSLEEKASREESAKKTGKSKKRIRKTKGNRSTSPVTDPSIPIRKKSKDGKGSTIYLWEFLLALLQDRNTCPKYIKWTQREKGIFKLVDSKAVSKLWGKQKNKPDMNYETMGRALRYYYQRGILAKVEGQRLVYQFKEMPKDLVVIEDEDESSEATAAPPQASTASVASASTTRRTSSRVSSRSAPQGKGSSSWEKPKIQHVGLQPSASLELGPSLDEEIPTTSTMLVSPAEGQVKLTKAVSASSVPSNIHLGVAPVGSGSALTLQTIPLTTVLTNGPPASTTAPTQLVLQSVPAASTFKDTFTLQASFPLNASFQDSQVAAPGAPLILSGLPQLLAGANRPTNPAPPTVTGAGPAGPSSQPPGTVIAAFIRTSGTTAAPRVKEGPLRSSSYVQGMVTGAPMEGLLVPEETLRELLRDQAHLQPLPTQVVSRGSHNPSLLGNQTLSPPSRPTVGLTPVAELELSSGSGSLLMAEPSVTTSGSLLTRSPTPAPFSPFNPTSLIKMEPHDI
Method in brief: as §1

ELK4 = target: T9, ELK4 (Homo sapiens, UniProt P28324-2 1-405); conditions: protein: recombinant; tags: N-terminal GST; dsDNA, one strand shown
T9 sequence: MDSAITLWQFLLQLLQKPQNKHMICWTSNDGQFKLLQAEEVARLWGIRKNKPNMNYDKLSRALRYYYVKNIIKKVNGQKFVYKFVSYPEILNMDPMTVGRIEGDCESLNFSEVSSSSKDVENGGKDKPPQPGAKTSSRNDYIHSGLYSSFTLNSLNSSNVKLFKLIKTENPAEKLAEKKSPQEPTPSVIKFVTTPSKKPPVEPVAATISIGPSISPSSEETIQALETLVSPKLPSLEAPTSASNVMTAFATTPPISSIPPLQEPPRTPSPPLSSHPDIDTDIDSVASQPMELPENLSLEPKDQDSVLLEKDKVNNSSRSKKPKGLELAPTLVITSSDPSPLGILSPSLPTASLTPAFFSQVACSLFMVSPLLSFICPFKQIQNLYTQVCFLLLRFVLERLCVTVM
Method in brief: as §1

ETV2 = target: T10, ETV2 (Homo sapiens, UniProt O00321 1-342); conditions: protein: recombinant; tags: N-terminal GST; dsDNA, one strand shown
T10 sequence: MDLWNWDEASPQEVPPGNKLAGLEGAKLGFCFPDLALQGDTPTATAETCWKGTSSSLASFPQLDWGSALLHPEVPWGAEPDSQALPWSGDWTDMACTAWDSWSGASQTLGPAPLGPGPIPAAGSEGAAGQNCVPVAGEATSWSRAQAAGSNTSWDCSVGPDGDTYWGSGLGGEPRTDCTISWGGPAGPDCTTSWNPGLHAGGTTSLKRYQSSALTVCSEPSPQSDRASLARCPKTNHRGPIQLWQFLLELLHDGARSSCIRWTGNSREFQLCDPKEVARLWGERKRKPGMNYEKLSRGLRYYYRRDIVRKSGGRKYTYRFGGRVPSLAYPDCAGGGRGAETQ
Method in brief: as §1

ELF3 = target: T11, ELF3 (Homo sapiens, UniProt P78545 1-371); conditions: protein: recombinant; tags: N-terminal GST; dsDNA, one strand shown
T11 sequence: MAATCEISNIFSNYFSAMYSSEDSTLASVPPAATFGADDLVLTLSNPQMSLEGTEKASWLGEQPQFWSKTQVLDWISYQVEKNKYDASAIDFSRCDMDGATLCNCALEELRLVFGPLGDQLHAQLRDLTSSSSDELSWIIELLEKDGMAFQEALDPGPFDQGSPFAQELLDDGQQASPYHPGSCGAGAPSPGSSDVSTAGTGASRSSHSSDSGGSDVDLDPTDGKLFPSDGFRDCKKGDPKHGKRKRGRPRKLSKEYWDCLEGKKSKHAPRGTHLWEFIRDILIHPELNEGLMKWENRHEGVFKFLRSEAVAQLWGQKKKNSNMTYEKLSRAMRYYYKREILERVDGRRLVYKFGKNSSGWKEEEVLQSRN
Method in brief: as §1

CRX = CRX (Homo sapiens, UniProt O43186 1-299); conditions: protein: recombinant; tags: N-terminal GST; dsDNA, one strand shown
Chain of CRX (O43186 whole entry): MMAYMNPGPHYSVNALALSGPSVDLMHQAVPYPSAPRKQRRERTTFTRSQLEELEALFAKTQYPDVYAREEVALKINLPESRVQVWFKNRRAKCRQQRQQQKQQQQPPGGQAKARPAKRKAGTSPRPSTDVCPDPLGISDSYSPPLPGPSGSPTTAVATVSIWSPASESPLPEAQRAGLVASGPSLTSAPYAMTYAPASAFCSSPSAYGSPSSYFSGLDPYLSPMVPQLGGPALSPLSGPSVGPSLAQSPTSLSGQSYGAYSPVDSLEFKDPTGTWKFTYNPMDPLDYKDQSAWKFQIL
Method in brief: as §1

ETV1 = ETV1 (Homo sapiens, UniProt P50549 1-477); conditions: protein: recombinant; tags: N-terminal GST; dsDNA, one strand shown
Chain of ETV1 (P50549 whole entry): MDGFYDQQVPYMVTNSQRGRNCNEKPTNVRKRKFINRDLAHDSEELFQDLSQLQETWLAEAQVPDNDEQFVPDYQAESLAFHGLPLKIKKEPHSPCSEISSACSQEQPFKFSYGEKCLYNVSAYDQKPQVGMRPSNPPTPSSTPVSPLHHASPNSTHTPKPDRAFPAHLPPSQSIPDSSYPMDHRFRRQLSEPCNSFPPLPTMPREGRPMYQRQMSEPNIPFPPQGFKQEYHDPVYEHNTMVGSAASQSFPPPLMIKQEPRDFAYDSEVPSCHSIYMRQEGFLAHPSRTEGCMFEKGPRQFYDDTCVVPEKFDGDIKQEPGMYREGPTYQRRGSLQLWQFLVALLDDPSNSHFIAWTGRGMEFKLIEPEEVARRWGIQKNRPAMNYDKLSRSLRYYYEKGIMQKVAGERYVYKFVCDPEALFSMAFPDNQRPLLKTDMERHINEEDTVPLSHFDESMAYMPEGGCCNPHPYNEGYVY
Method in brief: as §1

GCTCCG
binding signal (FLI1): 1.37 fold enrichment (6-mer frequency, TF over GST control)
binding signal (ELK1): 1.4 fold enrichment (6-mer frequency, TF over GST control)
binding signal (GABPA): 1.35 fold enrichment (6-mer frequency, TF over GST control)
binding signal (ERG): 1.36 fold enrichment (6-mer frequency, TF over GST control)
binding signal (ELF1): 1.32 fold enrichment (6-mer frequency, TF over GST control)
binding signal (EHF): 1.45 fold enrichment (6-mer frequency, TF over GST control)
binding signal (SPI1): 1.25 fold enrichment (6-mer frequency, TF over GST control)
binding signal (SPIB): 1.19 fold enrichment (6-mer frequency, TF over GST control)
binding signal (ELK3): 1.44 fold enrichment (6-mer frequency, TF over GST control)
binding signal (FEV): 1.42 fold enrichment (6-mer frequency, TF over GST control)
binding signal (ETV5): 1.33 fold enrichment (6-mer frequency, TF over GST control)
binding signal (HSF1): 1.2 fold enrichment (6-mer frequency, TF over GST control)
binding signal (SPIC): 1.54 fold enrichment (6-mer frequency, TF over GST control)
binding signal (ELF4): 1.39 fold enrichment (6-mer frequency, TF over GST control)
binding signal (ELK4): 1.33 fold enrichment (6-mer frequency, TF over GST control)
binding signal (ETV2): 1.32 fold enrichment (6-mer frequency, TF over GST control)
binding signal (ELF3): 1.32 fold enrichment (6-mer frequency, TF over GST control)
binding signal (CRX): 1.07 fold enrichment (6-mer frequency, TF over GST control)
binding signal (ETV1): 1.27 fold enrichment (6-mer frequency, TF over GST control)
